Measured values taken from PubChem BioAssay (NCATS).
Results filed as inconclusive are left out. The source made the active and inactive calls. Calls come from the whole dose curve; as a rule, active = well fitted cell-killing curve with a large enough effect; inconclusive = small, poorly fitted or top-dose-only effect, or effect the other way; inactive = flat fitted curve, though single readings scatter.

What was measured:
Test in all cases: Primary qHTS to identify gynecologic anti-cancer compounds using libraries of approved drugs and bioactive compounds (AID 1345084); note: nearly all actives have a fitted effect of over 55% in size
Settings in all cases: Gynecologic cancer cell panel viability, ATPlite luminescence, 48 h; series mostly up to 57.5 µM
PA-1 = system: PA-1
Outline: (§1)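 Cells, 1,000 per well, plated 16 h, then exposed 48 h at 37 C to compounds. Viability by ATPlite luminescence after 15 min at room temperature.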

SKOV3 = system: SKOV3
Outline: as §1

Tov-21-G = system: Tov-21-G
Outline: as §1

Tov112D = system: Tov112D
Outline: as §1
% is set by controls: 0 for no effect and ±100 for the full control effect; potency is the fitted concentration of half-maximal effect.

COC1CC(=O)C23C(=O)NC(CC(C)C)C2C(C)=C(C)C(OO)C3/C=C(\C)CCC(O)C1O (configuration not stated)
inactive: Potency (PA-1) | Potency (SKOV3) | Potency (Tov-21-G) | Potency (Tov112D)

CCc1[nH]c2ccc(OC)cc2c1CCN(C)C
inactive: Potency (PA-1) | Potency (SKOV3) | Potency (Tov-21-G) | Potency (Tov112D)

Cc1cn(C[C@H](N)C(=O)O)c(=O)n(Cc2cc(-c3ccccc3)sc2C(=O)O)c1=O
inactive: Potency (PA-1) | Potency (SKOV3) | Potency (Tov-21-G) | Potency (Tov112D)

CN1[C@@H]2CC[C@H]1CC(OC(=O)C1C=Nc3ccccc31)C2 (some centres not stated)
inactive: Potency (PA-1) | Potency (SKOV3) | Potency (Tov-21-G) | Potency (Tov112D)

C=C(C)[C@H]1O[C@H]2CC[C@@]3(C)[C@@](O)(CC[C@H]4[C@@H]5OC(C)(C)[C@H]6C[C@@H]7C(=C)Cc8c(Cl)cc9[nH]c(c5c9c8[C@@]76O)[C@@]43C)[C@]23O[C@@H]3[C@H]1O
inactive: Potency (PA-1) | Potency (SKOV3) | Potency (Tov-21-G) | Potency (Tov112D)

CC[C@H]1CN2CC[C@H]1C[C@H]2[C@H](O)c1ccnc2ccc(OC)cc12
inactive: Potency (PA-1) | Potency (SKOV3) | Potency (Tov-21-G) | Potency (Tov112D)

C[C@]12CC[C@H]3[C@@H]([C@H](O)CC4=CC(=O)CC[C@@]43C)[C@@H]1CC[C@@H]2O
inactive: Potency (PA-1) | Potency (SKOV3) | Potency (Tov-21-G) | Potency (Tov112D)

COC(=O)C1(C)CCC(O)C2(C)c3c(O)cc(C(C)C)cc3C(O)C(OC(C)=O)C12 (configuration not stated)
inactive: Potency (PA-1) | Potency (SKOV3) | Potency (Tov-21-G) | Potency (Tov112D)

CCOc1ccccc1-n1c(C(C)N2CCN(C(=O)COc3ccc(Cl)cc3)CC2)nc2ccccc2c1=O (configuration not stated)
inactive: Potency (PA-1) | Potency (SKOV3)
active: Potency (Tov-21-G) 6310 nM

CC(C)(C)c1cc(C(C)(C)C)c2c(c1)C(O)(C(F)(F)F)C(=O)O2 (configuration not stated)
inactive: Potency (PA-1) | Potency (SKOV3) | Potency (Tov-21-G) | Potency (Tov112D)

Clc1ccc(N2C[C@H]3CC[C@@H](C2)N3)nn1
inactive: Potency (PA-1) | Potency (SKOV3) | Potency (Tov-21-G) | Potency (Tov112D)

COCC1OC(=O)c2coc3c2C1(C)C1=C(C3=O)C2CCC(=O)C2(C)CC1O (configuration not stated)
inactive: Potency (PA-1) | Potency (SKOV3) | Potency (Tov-21-G) | Potency (Tov112D)

COC(=O)[C@@]12C(=O)C(C)C(=O)[C@]1(C)C(C)=C[C@H]1[C@]3(C=O)CC[C@H](OC(C)=O)C(C)(C)[C@H]3CC[C@@]12C (some centres not stated)
inactive: Potency (PA-1) | Potency (SKOV3) | Potency (Tov-21-G) | Potency (Tov112D)

C/C=C(\C)C(=O)OC1CC2C(CC=C3CC(OC4CC(OC)C(OC5CC(OC)C(OC6OC(C)C(OC7OC(CO)C(O)C(O)C7O)C(OC)C6O)C(C)O5)C(C)O4)CCC32C)C2(O)CCC(C(C)=O)C12C (configuration not stated)
inactive: activity change, negative = cytotoxicity (PA-1) -3.75% [at 11.6 µM] | activity change, negative = cytotoxicity (SKOV3) 18.2% [at 11.6 µM] | activity change, negative = cytotoxicity (Tov-21-G) 3.39% [at 11.6 µM] | activity change, negative = cytotoxicity (Tov112D) 3.97% [at 11.6 µM]

COC1CC(OC2CCC3(C=O)C(CCC4C3CCC3(C)C(C5=CC(=O)OC5)CCC43O)C2)OC(C)C1OC1OC(CO)C(O)C(O)C1O (configuration not stated)
active: Potency (PA-1) 501 nM | Potency (SKOV3) 355 nM | Potency (Tov-21-G) 199 nM | Potency (Tov112D) 100 nM

N#C[C@@H](O[C@@H]1O[C@H](CO[C@@H]2O[C@H](CO)[C@@H](O)[C@H](O)[C@H]2O)[C@@H](O)[C@H](O)[C@H]1O)c1ccccc1
inactive: Potency (PA-1) | Potency (SKOV3) | Potency (Tov-21-G) | Potency (Tov112D)

CN1C(=O)N(c2ccc(C#N)c(C(F)(F)F)c2)C(=O)[C@]1(CO)c1ccccc1
inactive: Potency (PA-1) | Potency (SKOV3) | Potency (Tov-21-G) | Potency (Tov112D)

CC12CCC3C(CCC4(O)CC(O)CCC34C=O)C1(O)CCC2C1=CC(=O)OC1 (configuration not stated)
active: Potency (PA-1) 1120 nM | Potency (SKOV3) 1580 nM | Potency (Tov-21-G) 708 nM | Potency (Tov112D) 355 nM

CN1CCCC1CCOC(c1cc2nccc(C(=O)O)c2[nH]1)c1ccccc1Cl (configuration not stated)
inactive: Potency (PA-1) | Potency (SKOV3) | Potency (Tov-21-G) | Potency (Tov112D)

COC1CC(O[C@H]2CC[C@@]3(C)C(=CCC4C3C(O)[C@@H](O)[C@]3(C)[C@@H](C(C)=O)CC[C@]43O)C2)OC(C)C1OC1CC(OC)C(OC2OC(C)C(O)C(O)C2O)C(C)O1 (some centres not stated)
inactive: activity change, negative = cytotoxicity (PA-1) -3.19% [at 11.6 µM] | activity change, negative = cytotoxicity (SKOV3) -4.29% [at 11.6 µM] | activity change, negative = cytotoxicity (Tov-21-G) -7.27% [at 11.6 µM] | activity change, negative = cytotoxicity (Tov112D) 3.02% [at 11.6 µM]

C1=C2CCCN[C@H]2[C@@H]2C[C@H]1[C@H]1CCCCN1C2
inactive: Potency (PA-1) | Potency (SKOV3) | Potency (Tov-21-G) | Potency (Tov112D)

C=C[C@H]1[C@H](O[C@@H]2O[C@H](CO)[C@@H](O)[C@H](O)[C@H]2O)OC=C2C(=O)OCC[C@H]21
inactive: Potency (PA-1) | Potency (SKOV3) | Potency (Tov-21-G) | Potency (Tov112D)

CCCCCOc1cc2c(cc1-c1cc(/C=C/C(=O)O)ccc1O)C(C)(C)CCC2(C)C
inactive: Potency (PA-1) | Potency (SKOV3) | Potency (Tov-21-G) | Potency (Tov112D)

OC1(c2ccc(Cl)cc2)c2ccccc2C2=NCCN21 (configuration not stated)
inactive: Potency (PA-1) | Potency (SKOV3) | Potency (Tov-21-G) | Potency (Tov112D)

Cn1ncnc1COc1nn2c(-c3c(F)cccc3F)nnc2cc1C1CCC1
inactive: Potency (PA-1) | Potency (SKOV3) | Potency (Tov-21-G) | Potency (Tov112D)

CO[C@@H]1[C@H](O)[C@@H](O[C@@H]2C[C@H]3CC[C@@H]4C(CC[C@]5(C)[C@@H](C6=CC(=O)OC6)CC[C@]45O)[C@@]3(C)[C@H](O)C2)O[C@H](C)[C@@H]1O[C@@H]1O[C@H](CO)[C@@H](O)[C@H](O)[C@H]1O (some centres not stated)
active: Potency (PA-1) 398 nM | Potency (SKOV3) 562 nM | Potency (Tov-21-G) 199 nM | Potency (Tov112D) 100 nM

CCN1C[C@]2(COC)[C@H](O)C[C@H](OC)[C@]34[C@@H]5C[C@]6(O)[C@H](OC(=O)c7ccccc7)[C@@H]5[C@@](O)([C@H]([C@H](OC)[C@H]23)[C@@H]14)[C@@H](O)[C@@H]6OC
inactive: Potency (PA-1) | Potency (SKOV3) | Potency (Tov-21-G) | Potency (Tov112D)

C=CC(C)(O)CC/C=C(\C)C(=O)O[C@H]1[C@H](O)[C@@H](CO)O[C@@H](OC(=O)[C@]23CCC(C)(C)CC2C2=CCC4[C@@]5(C)CC[C@H](O[C@@H]6O[C@H](CO[C@@H]7OC[C@H](O)[C@H](O)[C@H]7O[C@@H]7OC[C@@H](O)[C@H](O)[C@H]7O)[C@@H](O)[C@H](O)[C@H]6O)C(C)(C)C5CC[C@@]4(C)[C@]2(C)CC3)[C@@H]1OC1OC(C)C(O[C@@H]2OC[C@@H](O)[C@H](O[C@@H]3OC[C@@H](O)[C@H](O)[C@H]3O)[C@H]2O)C(O)C1O (some centres not stated)
inactive: activity change, negative = cytotoxicity (PA-1) 3.75% [at 6.55 µM] | activity change, negative = cytotoxicity (SKOV3) 0% [at 6.55 µM] | activity change, negative = cytotoxicity (Tov-21-G) 5.83% [at 6.55 µM] | activity change, negative = cytotoxicity (Tov112D) 1.17% [at 6.55 µM]

O=C(N1CCOCC1)N1CCN(c2ccc(Cl)cc2)CC1
inactive: Potency (PA-1) | Potency (SKOV3) | Potency (Tov-21-G) | Potency (Tov112D)

CN1[C@H]2C[C@H](OC(=O)[C@H](CO)c3ccccc3)C[C@@H]1[C@@H](O)C2
inactive: Potency (PA-1) | Potency (SKOV3) | Potency (Tov-21-G) | Potency (Tov112D)

Clc1ccc(OCC2=NCCN2)cc1Cl
inactive: Potency (PA-1) | Potency (SKOV3) | Potency (Tov-21-G) | Potency (Tov112D)

COC(=O)N1CCN(C(=O)Cc2ccc(Cl)c(Cl)c2)[C@@H](CN2CCCC2)C1
inactive: Potency (PA-1) | Potency (SKOV3) | Potency (Tov-21-G) | Potency (Tov112D)

CCc1c(C(=O)C(N)=O)c2c(OCC(=O)OC)cccc2n1Cc1ccccc1
inactive: Potency (PA-1) | Potency (SKOV3) | Potency (Tov-21-G) | Potency (Tov112D)

CN(C(=O)Cc1ccccc1)C(CN1CCCC1)c1ccccc1 (configuration not stated)
inactive: Potency (PA-1) | Potency (SKOV3) | Potency (Tov-21-G) | Potency (Tov112D)

CCCN1CCO[C@H]2c3cc(O)ccc3OC[C@@H]21
inactive: Potency (PA-1) | Potency (SKOV3) | Potency (Tov-21-G) | Potency (Tov112D)

C[C@@]1(C(=O)O)CC[C@]2(C)CC[C@]3(C)C4=CC(=O)c5cc(O)c(O)cc5[C@]4(C)CC[C@@]3(C)[C@@H]2C1
inactive: Potency (PA-1) | Potency (SKOV3) | Potency (Tov-21-G) | Potency (Tov112D)

C=CC(C)(C)c1[nH]c2cccc3c2c1C[C@@H]1[C@@H]3[C@@H](OC(C)=O)[C@H](C)CN1C
inactive: Potency (PA-1) | Potency (SKOV3) | Potency (Tov-21-G) | Potency (Tov112D)

CC1C/C=C/C(O)C(O)CC/C=C/c2cc(O)cc(O)c2C(=O)O1 (configuration not stated)
inactive: Potency (PA-1) | Potency (SKOV3) | Potency (Tov-21-G) | Potency (Tov112D)

COC1C(O)C(C)OC(OC2C(CO)O[C@@H](O[C@@H]3CC4CCC5C(CC[C@]6(C)[C@@H](C7=CC(=O)OC7)CC[C@]56O)[C@@]4(C)[C@H](O)C3)C(O)C2O)C1O (some centres not stated)
active: Potency (PA-1) 2820 nM | Potency (SKOV3) 2820 nM | Potency (Tov-21-G) 1000 nM | Potency (Tov112D) 501 nM

C=C(CO)C(=O)O[C@H]1C/C(C)=C/CC/C(CO)=C/[C@H]2OC(=O)C(=C)[C@H]12
inactive: Potency (PA-1) | Potency (SKOV3) | Potency (Tov-21-G) | Potency (Tov112D)

CC1=C2C(=O)C3[C@@H](CC=C4C[C@@H](O)CC[C@@]43C)[C@@H]2CC[C@]12O[C@@H]1C[C@H](C)CN[C@H]1[C@H]2C (some centres not stated)
inactive: Potency (PA-1) | Potency (SKOV3) | Potency (Tov-21-G) | Potency (Tov112D)

CCN1C[C@]2(OC(=O)c3ccccc3NC(C)=O)CC[C@H](OC)[C@@]34[C@@H]2C[C@@H]([C@@H]13)[C@@]1(O)C[C@H](OC)[C@H]2C[C@@H]4[C@]1(O)[C@H]2OC
inactive: Potency (PA-1) | Potency (SKOV3) | Potency (Tov-21-G) | Potency (Tov112D)

OCCCCC#Cc1cncc(OC[C@@H]2CCN2)c1
inactive: Potency (PA-1) | Potency (SKOV3) | Potency (Tov-21-G) | Potency (Tov112D)

CCC(C)(C#N)O[C@@H]1O[C@H](CO)[C@@H](O)[C@H](O)[C@H]1O (some centres not stated)
inactive: Potency (PA-1) | Potency (SKOV3) | Potency (Tov-21-G) | Potency (Tov112D)

Oc1ccc2c3c1O[C@H]1[C@H](N(CCCl)CCCl)CC[C@@]4(O)[C@@H](C2)N(CC2CC2)CC[C@]314
inactive: activity change, negative = cytotoxicity (PA-1) 6.51% [at 11.6 µM] | activity change, negative = cytotoxicity (SKOV3) 9.08% [at 11.6 µM] | activity change, negative = cytotoxicity (Tov-21-G) 6.96% [at 11.6 µM] | activity change, negative = cytotoxicity (Tov112D) 3.75% [at 11.6 µM]

COc1ccccc1CN[C@H]1C2CCN(CC2)[C@H]1C(c1ccccc1)c1ccccc1
inactive: Potency (PA-1) | Potency (SKOV3) | Potency (Tov-21-G) | Potency (Tov112D)

CN[C@H]1[C@H](O)[C@H](O[C@@H]2[C@@H](O)[C@H](O[C@H]3O[C@H]([C@H](C)O)[C@@H](O)[C@H](O)[C@H]3N)[C@@H](N)C[C@H]2N)OC[C@@]1(C)O
inactive: Potency (PA-1) | Potency (SKOV3) | Potency (Tov-21-G) | Potency (Tov112D)
